Experimental findings from PubChem BioAssay are described below.

A short description of assay [1]: compounds altering viability of human ES cells (AID 493140; call rule not given here;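 note: cells exposed to compounds for four days before counting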). The note with it: human embryonic stem cell survival screen; stronger effect = higher value.
The nature of assay [2]: viability loss in pontine glioma line – cell-based, SU-DIPG-XXV, MIPE5.0, CellTiter-Glo, qHTS, dose response (AID 1347065; cut-off not given, nearly all actives have AC50 up to about 26 µM;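 note: cells exposed to compound for 48 hours before ATP readout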). To be noted: CellTiter-Glo ATP luminescence.
Assay [3] can be described thus: viability loss in pontine glioma line – cell-based, SU-DIPG-XVII, MIPE5.0, CellTiter-Glo, qHTS, dose response (AID 1347060; cut-off not given, nearly all actives have AC50 up to about 26 µM;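 note: cells exposed to compound for 48 hours before viability readout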). The note with it: CellTiter-Glo ATP luminescence.
Assay [4] in a line: liver-stage malaria parasite load reduction – cell-based, known kinase inhibitor set, luminescence, hepatoma host viability (AID 624392; call rule not given here;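 note: infected cells incubated roughly two days before readout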). To be noted: Plasmodium liver stage in hepatoma cells, luciferase luminescence, concentration not given here; liver cell % of control: measured here: host liver cell viability; parasite % of control: stronger effect = lower value.
In assay [5] the target is Mitogen-activated protein kinase 7 (Homo sapiens) (UniProt Q13164). Briefly: Gal4-ERK5 driven luciferase induction – cell-based, HTS, primary screen (AID 1508626;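 active = luciferase signal above three times the same-plate solvent-only control wells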;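 note: luciferase driven by Gal4-ERK5 fusion binding five Gal4 sites before minimal TATA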). To be noted: HeLa Gal4-ERK5 transactivation, 18 h, at 5 µM, stronger effect = higher value.
Assay [6] in a line: growth inhibition, single agent or in combination, cell-based, chromothripsis tumors, cisplatin or BGB combos (AID 1671449).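 Note: cells exposed for 96 hours; 0% = vehicle DMSO and 100% = killing by high DMSO.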 The note with it: LFS_MB_P medulloblastoma cells.
Assay [7] can be described thus: growth inhibition, single agent and combos, cell-based, chromothripsis tumors, cisplatin or BGB combos (AID 1671450).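 Note: cells exposed to compound for four days; 0% = vehicle DMSO and 100% = cell killing by high DMSO.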 The note with it: HDN33 neuroblastoma cells, stronger effect = higher value.
The nature of assay [8]: growth inhibition, single agents and combos, LFS_MB_1R, cell-based, cisplatin or BGB combos, synergistic combos for chromothripsis tumors (AID 1671452).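 Note: cells exposed for 96 hours before readout.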 The note with it: LFS_MB_1R medulloblastoma cells, stronger effect = higher value.
The nature of assay [9]: growth inhibition, single agents and combos, HTB85, cell-based, BGB or cisplatin IC20 combos, synergistic combos for chromothripsis tumors (AID 1671453).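 Note: cells exposed for 96 hours before readout; 0% = vehicle DMSO and 100% = high DMSO killing control.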 The note with it: HTB85 osteosarcoma cells, drug combinations, stronger effect = higher value.
Assay [10] in a line: growth inhibition, single agents and combos, CRL2098, cell-based, BGB or cisplatin IC20 combos, synergistic combos for chromothripsis tumors (AID 1671454).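 Note: cells exposed for 96 h before readout; 0% = vehicle DMSO and 100% = killing by high DMSO.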 To be noted: CRL2098 osteosarcoma cells, drug combinations, stronger effect = higher value.
The nature of assay [11]: growth inhibition, single agents and combos, HD-MB03, cell-based, BGB or cisplatin IC20 combos, synergistic combos for chromothripsis tumors (AID 1671455; in the data active = inhibition above about 83%;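 note: 0% = vehicle DMSO and 100% = high DMSO as cytotoxic control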). The note with it: HD-MB03 medulloblastoma cells, stronger effect = higher value.
Assay [12] is described as follows: growth inhibition, single agents and combos, UWB1.289, cell-based, BGB or cisplatin combos, synergistic combos for chromothripsis tumors (AID 1671456).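 Note: cells exposed to compound for four days; 0% = vehicle DMSO and 100% = killing by high DMSO.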 To be noted: UWB1.289 ovarian carcinoma cells, stronger effect = higher value.
Assay [13] in a line: growth inhibition, single agents and combos, LFS_MB_2R, cell-based, cisplatin combos, synergistic combos for chromothripsis tumors (AID 1671457).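 Note: cells exposed to compound for four days before readout.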 To be noted: LFS_MB_2R medulloblastoma cells, stronger effect = higher value.
A short description of assay [14]: growth inhibition, MDA-MB-436, cell-based, BGB or cisplatin combos, synergistic combos for chromothripsis tumors (AID 1671458; call rule not given here;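 note: cells exposed for 96 hours; 0% = vehicle DMSO and 100% = killing by high DMSO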). To be noted: MDA-MB-436 breast carcinoma growth inhibition, drug combinations, stronger effect = higher value.
The nature of assay [15]: UWB1.289_BRCA1 ovarian cancer growth, cell-based, BGB or cisplatin combinations (AID 1671459). To be noted: UWB1.289 BRCA1 ovarian carcinoma, drug combinations, stronger effect = higher value.
Assay [16] is described as follows: drug combination toxicity in non-malignant astrocytes – cell-based, BGB or cisplatin IC20 combos, cytotoxicity control for chromothriptic childhood tumor combination screen (AID 1671460).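 Note: cells exposed to compounds for 96 hours before viability readout; 0% = vehicle and 100% = killing control.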 To be noted: Human astrocytes, viability inhibition, drug combinations, at 0.5 µM, stronger effect = higher value.
The nature of assay [17]: BT084 cell growth, single and combined drugs, ICGC_MB145, cisplatin and BGB IC40 combos (AID 1671461).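 Note: cells exposed to drugs for 96 hours; 0% = vehicle DMSO and 100% = high DMSO full killing control.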 The note with it: BT084 medulloblastoma cells, drug combinations, stronger effect = higher value.
Assay [18] in a line: RCMB18 cell growth, single agent and combined, cisplatin and BGB IC40 combos (AID 1671462).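 Note: cells exposed to compound for four days.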 To be noted: RCMB18 medulloblastoma cells, stronger effect = higher value.
Assay [19] is described as follows: CRL1545 cell growth, single agent and combined, cisplatin and BGB IC20 combos (AID 1671464).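 Note: cells exposed to compound for 96 hours before readout; 0% = vehicle DMSO and 100% = high DMSO killing control.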 The note with it: CRL1545 osteosarcoma cells, stronger effect = higher value.
Setting [20] is: measured here: combination with BGB IC40, at 0.05 µM.
The mark [21] stands for this setting: measured here: with BGB IC20 combination, at 0.5 µM.
The mark [22] stands for this setting: measured here: with cisplatin IC20 combination, at 0.5 µM.
Where [23] appears, read: measured here: combination with cisplatin, at 0.5 µM.
The mark [24] stands for this setting: measured here: combination with cisplatin, at 5 µM.

“And” between values parts separate entries of the source, which are not always exact repeats. Equal values may be shown once. Results filed as inconclusive are left out. The source made the active and inactive calls. Cut-off read from the data, not from the text of the source, unless noted: active = inhibition above about 80%; inactive = the rest.

Mitogen-activated protein kinase 7 (Homo sapiens), sequence (Q13164 whole entry, looked up, the tested form may be a part): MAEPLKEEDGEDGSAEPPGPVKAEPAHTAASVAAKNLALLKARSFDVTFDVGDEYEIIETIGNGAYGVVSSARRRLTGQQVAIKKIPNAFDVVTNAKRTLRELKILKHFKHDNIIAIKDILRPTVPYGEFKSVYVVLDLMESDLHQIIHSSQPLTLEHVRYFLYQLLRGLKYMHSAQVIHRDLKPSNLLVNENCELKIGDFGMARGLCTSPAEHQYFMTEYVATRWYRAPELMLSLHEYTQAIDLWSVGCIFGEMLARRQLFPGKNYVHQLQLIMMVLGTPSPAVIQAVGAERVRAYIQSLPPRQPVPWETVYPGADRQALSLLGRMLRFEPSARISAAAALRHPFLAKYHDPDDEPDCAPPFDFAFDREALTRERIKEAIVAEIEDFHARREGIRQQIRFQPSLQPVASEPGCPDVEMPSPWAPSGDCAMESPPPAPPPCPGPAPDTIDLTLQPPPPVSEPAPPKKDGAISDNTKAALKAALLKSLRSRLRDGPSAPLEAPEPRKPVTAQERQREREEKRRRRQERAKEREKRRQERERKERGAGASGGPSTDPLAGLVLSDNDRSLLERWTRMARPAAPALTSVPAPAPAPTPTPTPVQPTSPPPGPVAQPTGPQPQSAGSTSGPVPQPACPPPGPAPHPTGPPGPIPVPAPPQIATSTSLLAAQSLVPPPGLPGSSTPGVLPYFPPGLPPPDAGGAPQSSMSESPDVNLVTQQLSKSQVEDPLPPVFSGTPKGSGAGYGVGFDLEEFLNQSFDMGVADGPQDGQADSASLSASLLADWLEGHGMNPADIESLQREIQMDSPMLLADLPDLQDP

In the case of `O=S(=O)(NCCNC/C=C/c1ccc(Br)cc1)c1cccc2cnccc12`, in assay [1], the survival is 202 (active). The AC50 – broadly, the midpoint of the concentration-response curve, whichever way the signal moves – in assay [2] is 23.5 µM (active).

`COc1cc2c(cc1O)CC[C@@H]1[C@@H]2CC[C@]2(C)[C@@H](O)CC[C@@H]12`: the AC50 in [3] was 1.32 µM (active); in assay [2], 1.48 µM (active).

Turning to `O=C(O)Cc1cccc(OCCCN(Cc2cccc(C(F)(F)F)c2Cl)CC(c2ccccc2)c2ccccc2)c1`, the AC50 in [2] was 20.9 µM (active).

Consider `Clc1ccc(-c2nc3sccn3c2/C=N/OCc2ccc(Cl)c(Cl)c2)cc1`, for which the AC50 in assay [2] is 23.5 µM (active).

Turning to `Oc1ccc(Nc2nc(-c3ccc(Cl)cc3)cs2)cc1`, the AC50 in assay [2] is 5.9 µM (active).

In the case of `COc1ccc(Nc2nccc(NCCO)n2)cc1`, the result in [2] was inactive.

Regarding `C[C@H](NC(=O)c1sccc1OCc1ccc(Cl)cc1)c1ccccc1`, in [2], the AC50 was 16.6 µM (active).

For the compound `CN(C)CCCn1cc(C2=C(c3c[nH]c4ccccc34)C(=O)NC2=O)c2ccccc21`, the survival in assay [1] is 60.4 (inactive).

Regarding `COc1cc(/C=C(\C#N)C(N)=O)cc(CSc2nc3ccccc3s2)c1O`, the survival in assay [1] was 114 (inactive).

On to `Cn1cc(C2=C(c3ccc(Cl)cc3Cl)C(=O)NC2=O)c2ccccc21`, for which, in assay [4], the liver cell % of control is 105% and 92.9% and 90.2%; the parasite % of control is 19.2% (inactive) and 24.2% (inactive) and 47.4% (inactive).

For `CCSC(=N)N`, the luciferase signal in assay [5] was 16 AU (inactive).

For `CCCCCCCC/C=C\CCCCCCCC(=O)NCCc1ccc(O)c(O)c1`, the survival in assay [1] is 98 (inactive).

For the compound `Cc1ccc(-c2nn(C(C)(C)C)c3ncnc(N)c23)cc1`, the survival in [1] was 82.2 (inactive).

As for `CC(C)(C)n1nc(-c2ccc(Cl)cc2)c2c(N)ncnc21`, the survival in [1] is 53.1 (inactive).

In the case of `CCCCCCCCCCCCCCCC(=O)OC(CC(=O)O)C[N+](C)(C)C` (stereo not drawn), the survival in assay [1] was 103 (inactive).

As to `O=S(=O)(c1cccc2c(Cl)cccc12)N1CCCNCC1`, the survival in assay [1] is 62 (inactive).

As to `CCCCCCCCCCCCC/C=C/[C@@H](O)[C@H](CO)NC(C)=O`, the survival in assay [1] is 95 (inactive).

For the compound `CN(C)c1ccc(/C=C2\C(=O)Nc3ccccc32)cc1`, the survival in assay [1] was 85.4 (inactive).

`Oc1cc2c(cc1O)C(c1ccccc1)CNCC2` (stereo not drawn): the luciferase signal in assay [5] was 44 AU (inactive).

On to `CCCCCCCC/C=C\CCCCCCCC(N)=O`, for which the survival in assay [1] is 102 (inactive).

For the compound `N.N.O=C(O)C1(C(=O)O)CCC1.[Pt]`, the inhibition (usually the drop in the measured response relative to a control, in per cent) is -25.8% (inactive) and -25% (inactive) in assay [6] (at 0.5 µM, stronger effect = higher value); -21.9% and -15.8% in assay [6] (measured here: combination with BGB IC20, at 0.005 µM); -33.4% and -11.2% in [6] (measured here: combination with BGB IC40, at 0.005 µM); -8.87% and -31.1% in assay [6] (setting [20]); -41.1% and -20.3% in assay [6] (measured here: combination with cisplatin, at 0.5 µM, stronger effect = higher value); -26.5% and -12.9% in assay [6] (measured here: combination with cisplatin, at 5 µM, stronger effect = higher value). In addition, the inhibition was -9.54% and -0.176% in assay [7] (BGB combo, at 5 µM); -16.9% (inactive) and -34.4% (inactive) in [7] (at 0.5 µM); -4.51% and -16.2% in [7] (cisplatin combo, at 5 µM); -16.3% and -33.3% in assay [7] (setting [21]); 7.01% and -41.5% in assay [7] (setting [22]); -8.33% and -8.24% in assay [7] (single agent, at 5 µM). Also, the inhibition was -35.7% (inactive) and -31.6% (inactive) in [8] (at 0.5 µM); -53% and -34.9% in [8] (setting [20]); -6.08% and -36.3% in assay [8] (setting [23]); -14.9% and -37.2% in [8] (setting [24]); -12.1% (inactive) and -29.4% (inactive) in assay [9] (at 0.5 µM); -30.4% and -34.9% in assay [9] (measured here: with BGB IC20, at 0.5 µM). For the same compound, the inhibition in [9] (measured here: with BGB IC20, at 5 µM) was 11.7% and -2.3%; in assay [9] (measured here: with cisplatin IC20, at 0.5 µM) it was 2.42% and -41.2%; in [9] (measured here: with cisplatin IC20, at 5 µM), 0.587% and 34.7%; in assay [9] (single agent, at 5 µM), -3.92% and 13.4%; in assay [10] (at 0.5 µM), -63.4% (inactive) and -87.5% (inactive); in [10] (measured here: combination with BGB at IC20, at 0.5 µM), -18.4% and -56.5%. The inhibition was -78.6% and -134% in assay [10] (measured here: combination with cisplatin at IC20, at 0.5 µM); -1.12% (inactive) and -17.2% (inactive) in assay [11] (at 0.5 µM); 0.288% and -20.6% in assay [11] (measured here: combo with BGB at IC20, at 0.5 µM); 4.09% and -19.6% in [11] (measured here: combo with cisplatin at IC20, at 0.5 µM); -2.74% (inactive) and -5.32% (inactive) in assay [12] (at 0.5 µM); 42.2% and -5.66% in assay [12] (measured here: inhibition with BGB combination, at 0.05 µM). In addition, the inhibition is -17.5% and -30.7% in assay [12] (measured here: inhibition with cisplatin combination, at 0.05 µM); -25.7% (inactive) and -8.57% (inactive) in [13] (at 0.5 µM); -29.8% and -25.9% in assay [13] (setting [23]); -19% and -16.7% in assay [13] (setting [24]); -21.7% (inactive) and -6.11% (inactive) in [14] (at 0.5 µM); -33.8% and -15% in [14] (measured here: BGB combination, at 0.5 µM). In addition, the inhibition in assay [14] (measured here: BGB combination, at 5 µM) was 3.84% and 2.53%; in assay [14] (measured here: cisplatin combination, at 0.5 µM), -26.3% and -12.4%; in assay [14] (measured here: cisplatin combination, at 5 µM), 14% and 17.8%; in assay [15] (BGB combination, concentration series, at 5 µM), 2.03% and 5.93%; in assay [15] (at 0.5 µM), -15.7% (inactive) and -7.62% (inactive); in assay [15] (cisplatin combination, concentration series, at 5 µM) it was 29.9% and 24.6%. The inhibition is -6.9% (inactive) and 14.2% (inactive) in assay [16]; -5.7% and 11.6% in [16] (measured here: combo with BGB IC20); -6.14% and 19.2% in [16] (measured here: combo with cisplatin IC20); -21% (inactive) and -15.1% (inactive) in assay [17] (at 0.5 µM); -2.17% and -35.9% in [17] (cisplatin combination, at 0.5 µM); -41.8% and -20.7% in [17] (cisplatin combination, at 5 µM). Also, the inhibition was -10.5% and -37.9% in assay [17] (measured here: BGB IC40 combination 0.05 uM, at 0.05 µM); -52.9% and -21.2% in assay [17] (single agent, at 5 µM); -27.3% (inactive) and -19.1% (inactive) in [18] (at 0.5 µM); -0.537% and -4.06% in assay [18] (cisplatin combo, at 5 µM); -23.2% and -16.9% in assay [18] (measured here: BGB IC40 combination, at 0.05 µM); -19.3% and -17.8% in [18] (setting [23]). Moreover, the inhibition in assay [18] (single agent, at 5 µM) is -46.1% and -19.1%; in assay [19] (at 0.5 µM) it was -31.3% (inactive) and -52.7% (inactive); in assay [19] (setting [21]), -4.25% and -43.2%; in assay [19] (setting [22]), -44.9% and -60%; in assay [19] (single agent, at 0.05 µM) it was -23.7% and -50.6%; in assay [19] (single agent, at 5 µM), 3.56% and 6.67%.
